# Compound activity (PubChem BioAssay)
# HT1080 IDH1KD tx: kills HT-1080 cells with IDH1 knockdown; HT-1080 IDH1 knockdown viability, ATP luminescence, 48 h; Potency, µM (top dose mostly 46.1 µM), inactives show at the top dose activity, negative = toxicity, actives largely listed as cytotoxic; 360,000 compounds, 2% hits; AID 686971;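 further: 0% = DMSO wells and -100% = cell-free medium wells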
#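 Using the IDH1-knockdown HT-1080 line run in the same batch and compound series as the NT line, viability after 48 h at 37 °C was determined by CellTiter-Glo luminescence and expressed as % activity.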
# KB-3-1 cytotox: kills parental KB-3-1 adenocarcinoma cells. Potency, µM (doses to about 46.1 µM), hits mostly cytotoxic. KB-3-1 viability, CellTiter-Glo ATP luminescence, 72 h. 400,000 compounds, 1.4% hits; further: nearly all actives have a fitted effect of over 60% in size
#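 Using CellTiter-Glo luminescence, growth of non-resistant KB-3-1 adenocarcinoma cells is assessed 72 h after pin-tool compound addition at 37 °C. Normalized responses across the concentration series yield fitted curves.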
# DT40 TDP1 CPT: DT40-hTDP1 cell growth loss with CPT; chicken DT40 Tdp1-/-;hTDP1 cells + 20 nM CPT, ATP luminescence, 48 h; Potency, µM (highest dose often 46.2 µM), without a hit: top-dose activity change, negative = growth inhibition, actives largely listed as inhibitors; 420,000 compounds, 12% hits; AID 686979; further: nearly all actives have a fitted effect of over 55% in size
#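 Chicken DT40 Tdp1-/- cells complemented with human TDP1, 400 cells/well, exposed to compounds plus 20 nM camptothecin for at least 48 h at 37 C; viability read as ATP content by CellTiter-Glo luminescence.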
# DT40 TDP1 no CPT: qHTS for Inhibitors of human tyrosyl-DNA phosphodiesterase 1 (TDP1): qHTS in cells in absence of CPT; Potency, µM (top dose mostly 46.2 µM), for the others: at the top dose activity change, negative = growth inhibition, most hits filed as inhibitors; DT40 Tdp1-/- hTDP1 cells, no CPT, ATP luminescence, 48 h; AID 686978, 2013; 420,000 compounds, 15% hits; further: nearly all actives have a fitted effect of over 55% in size
#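 Readout: luminescence from CellTiter-Glo after 30 min in the dark at RT. Cells: DT40 Tdp1-/- with stable hTDP1, 400/well. Exposure: compounds alone, ≥48 hr, 37 °C.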
# HT1080-NT tox: kills 2HG-producing HT-1080-NT fibrosarcoma cells | HT-1080-NT fibrosarcoma viability, CellTiter-Glo ATP luminescence, 48 h | Potency, µM (doses to about 46.1 µM), for inactives: at the highest dose activity, negative = less viability, hits mostly cytotoxic | 360,000 compounds, 1.6% hits;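 further: NT is the 2HG producing partner of a matched IDH1 knockdown line; 0% = DMSO-treated cells and -100% = media-only wells without cells; nearly all actives have a fitted effect of over 55% in size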
#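 750 cells/well, RPMI + 5% FBS; 2 h settle, compound pin-transfer, 48 h at 37 degrees C. CellTiter-Glo 10 min RT, luminescence. Normalized to DMSO and media-only wells.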
# KB-V1 cytotox: kills drug-selected multidrug resistant KB-V1 cells | Potency, µM (doses to about 46.1 µM), hits mostly cytotoxic | AID 1347076 | 400,000 compounds, 3.4% hits | KB-V1 MDR cells viability, CellTiter-Glo, 72 h; further: nearly all actives have a fitted effect of over 60% in size
#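 Readout: CellTiter-Glo luminescence, 10 min after addition. Cells: KB-V1 MDR subline, 72 h at 37 degrees C with compound. Analysis: corrected, normalized data fitted to concentration-effect curves.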
# Numbers without * were called inactive; i = inactive; ? = inconclusive; / = no result shown; [ ] = another dose, or the depositor's remark. The list is not random: actives were taken first. Their share in the collection is about 19%. The call rests on the fitted dose curve; in most records, active means well fitted curve in the direction sought with a large enough effect; inconclusive means small, poorly fitted or top-dose-only effect, or another doubt; inactive means no such curve, though single readings can be large; an effect the other way counts as inactive or inconclusive. Unless noted, on the % scale 0 is the no-effect control and ±100 the full control effect; potency means the concentration at half of the fitted maximal effect.
SMILES,HT1080 IDH1KD tx,KB-3-1 cytotox,DT40 TDP1 CPT,DT40 TDP1 no CPT,HT1080-NT tox,KB-V1 cytotox
COc1ccc(C(=O)N/N=C/c2ccc(OC)c(COc3ccccc3)c2)cc1,-3%,?,?,?,-13%,?
CC1(C)Cc2c(c(N3CCOCC3)nc3sc4c(NCc5ccco5)nnnc4c23)CS1,-23%,i,21µM*,18µM*,-18%,i
Cc1nc(N2CCN(c3ccccn3)CC2)c2c(C)c(C(=O)Nc3ccc(Br)cc3C)sc2n1,3%,i,16µM*,?,9%,i
O=C(c1ccccc1Cl)N1c2ncnn2C2(CCCCC2)[C@@H]2CCCC[C@@H]21,/,i,-29%,?,/,i
CCC(C)NC(=O)CN1C(=O)c2cccc3cccc1c23 (centres undefined),2%,i,7%,-9%,-2%,?
CCOC(=O)c1cccc(NC(=O)NCCc2c(C)nn(C)c2C)c1,/,i,-14%,?,/,i
Cc1ccc(NC(=O)CSc2nn(-c3ccccc3)c(=S)s2)cc1S(=O)(=O)N(C)C,?,?,5.2µM*,5.2µM*,-15%,6.5µM*
O=C(NC(=S)NC1CCCc2ccccc21)c1ccc(F)cc1 (centres undefined),?,?,?,?,-22%,?
COc1ccc(Cl)cc1-c1nc(SCC(=O)N(C)C2CCS(=O)(=O)C2)n[nH]1 (centres undefined),-2%,i,12%,2%,2%,i
O=[N+]([O-])c1ccc(/C=N\NS(=O)(=O)c2ccc(F)cc2)o1,2%,/,15µM*,?,-8%,/
CN(C)c1oc(-c2ccccc2Cl)nc1S(=O)(=O)c1ccccc1,-5%,i,?,21µM*,11%,i
COc1ccc(S(=O)(=O)NCCc2csc(-c3cccnc3)n2)cc1,-2%,i,15µM*,-29%,4%,i
CCOC(=O)c1scc(-c2ccc(C)cc2)c1S(=O)(=O)Nc1ccc(OC)c(Cl)c1,/,i,16µM*,15µM*,/,i
Cc1cc(NC(=O)c2cc([N+](=O)[O-])ccc2Cl)no1,?,i,?,16µM*,?,?
COc1ccccc1OCCn1cc(/C=N/NC(N)=S)c2ccccc21,-14%,i,?,29µM*,-7%,i
Cc1cc(NC(=O)C2CCCCC2)ccc1NC(=O)c1ccccc1Cl,?,i,-3%,-25%,-23%,i
CC(C)c1ccc(OCC(=O)Nc2c3c(nn2C(C)(C)C)CS(=O)(=O)C3)cc1,0%,i,12µM*,?,-3%,?
Cc1ccc(OCC(=O)Nc2cc(NC(=O)COc3ccc(C)cc3)cc(C(=O)O)c2)cc1,5%,i,-2%,5%,5%,i
CC(=O)N1CCc2c(sc3c2c(=O)n(CCc2ccccc2)c(=O)n3Cc2cccc(C)c2)C1,/,i,15µM*,16µM*,/,i
CC(O)(c1ccccc1)c1nc(-c2cccc(C#N)c2)cs1 (centres undefined),11%,i,?,?,-1%,i
CC(C)(C)c1nc2c(C#N)c(-c3ccc(Cl)cc3)ccn2n1,-16%,?,35µM*,20µM*,-13%,i
CCn1c(=NC(=O)c2ccc(S(=O)(=O)N3CCOCC3)cc2)sc2cccc(OC)c21,-22%,?,15µM*,13µM*,-21%,?
